Data on 34 compounds can be found in PubChem BioAssay (NCATS).

Inconclusive results are not listed. Values without a mark were called inactive. Activity calls are given as the source filed them. Calls come from the whole dose curve; as a rule, active = well fitted cell-killing curve with a large enough effect; inconclusive = small, poorly fitted or top-dose-only effect; inactive = flat fitted curve, though single readings scatter.

Assay [1] can be described thus: Cellular viability qHTS for adrenocortical cancer (ACC) cell line SW-13 (AID 1963989).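 For activity (max response): cells grown in serum-free medium with ITS supplement; % is set by controls: 0 for no effect and ±100 for the full control effect.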 Note: nearly all actives have a fitted effect of over 65% in size. The settings on record: SW-13 ACC cells viability, CellTiter-Glo, 48 h; activity (max response): hits give low values. In outline:
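SW-13 cells in ITS-supplemented serum-free DMEM were plated overnight, then exposed for 48 h at 37C to compound titrations (up to 46 uM final). Viability was read by CellTiter-Glo luminescence; four-parameter logistic fits gave IC50 and efficacy.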
A general note: In qHTS, concentration-response curves come from the screen itself.

A short description of assay [2]: Cellular viability qHTS for adrenocortical cancer (ACC) cell line NCI-H295R (AID 1963990). Note: nearly all actives have a fitted effect of over 60% in size. In short, it runs like this:
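Luminescent ATP read-out (CellTiter-Glo, 20 min RT) after 48 h drug exposure of NCI-H295R cells; a titration up to 46 uM final. Data normalized to doxorubicin (100% inhibition) and DMSO (0%); 4-parameter fit gives IC50, max response.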
Potency is the fitted concentration of half-maximal effect.

For `CC(=O)OCC(=O)[C@@]1(O)CC[C@H]2[C@@H]3CCC4=CC(=O)C=C[C@]4(C)[C@@]3(F)[C@@H](O)C[C@@]21C`, the activity (max response) in assay [1] is 2.62%. For the same compound, in assay [2], the Potency result is “inactive”.

As for `CC(C)Cc1ccc(C(C)C(=O)OCc2ccccn2)cc1` (stereo not drawn), the activity (max response) in assay [1] is 14%. In addition, in assay [2], the Potency entry is “inactive”.

Turning to `CCc1ccc(/C=C2/SC(=S)NC2=O)cc1`, the Potency in assay [1] is 25.1 µM (active); in assay [2], 17.8 µM (active).

Turning to `CCC(C)(CN(C)C)OC(=O)c1ccccc1` (stereo not drawn), the activity (max response) in assay [1] is -1.44%. Also, the Potency entry in assay [2] was “inactive”.

In the case of `O=C(O)Cn1c(=O)n(Cc2ccc(Br)cc2F)c(=O)c2ccc(Cl)cc21`, in assay [1], the activity (max response) is 14.5%. The Potency entry in assay [2] was “inactive”.

For the compound `CC1(C)[C@@H](O)CC[C@]2(C)[C@H]3C(=O)C=C4[C@@H]5C[C@@](C)(C(=O)O)CC[C@]5(C)CC[C@@]4(C)[C@]3(C)CC[C@@H]12`, the activity (max response) in assay [1] was 3.49%. In addition, the Potency entry in assay [2] is “inactive”.

Consider `CN/C(=C\[N+](=O)[O-])NCCSCc1ccc(CN(C)C)o1`, for which the activity (max response) in assay [1] is 0.385%. Moreover, in assay [2], the Potency result was “inactive”.

In the case of `N#CC1(c2ccc(F)cc2)CCC(=O)CC1`, the activity (max response) in assay [1] was 6.7%. Moreover, in assay [2], the Potency result is “inactive”.

As to `Cc1cc(Nc2cc(N3CCN(C)CC3)nc(/C=C/c3ccccc3)n2)n[nH]1`, the Potency in assay [1] was 25.1 µM (active); in assay [2] it was 10 µM (active).

Consider `CCOC(=O)OC(C)OC(=O)[C@@H]1N2C(=O)[C@@H](NC(=O)[C@H](N)c3ccccc3)[C@H]2SC1(C)C` (stereo partly drawn), for which, in assay [1], the activity (max response) is 4.54%. The Potency entry in assay [2] is “inactive”.

For the compound `CO[C@@]1(NC(=O)CSCC#N)C(=O)N2C(C(=O)O)=C(CSc3nnnn3C)CS[C@@H]21`, the activity (max response) in assay [1] is 9.84%. The Potency result in assay [2] was “inactive”.

With `COc1ccc(Cl)cc1-c1cc(=O)[nH]c(=S)n1CC(N)=O`, the activity (max response) in assay [1] was -3.52%. The Potency result in assay [2] is “inactive”.

On to `O=C(CCNC(=O)c1ccc(OC(F)(F)F)cc1)N[C@@H]1CCCc2ccccc21`, for which the activity (max response) in assay [1] was -26.4%. The Potency entry in assay [2] was “inactive”.

As to `C#C[C@]1(O)CC[C@H]2[C@@H]3CCc4cc(OC5CCCC5)ccc4[C@H]3CC[C@@]21C`, the activity (max response) in assay [1] was -6.39%. The Potency in assay [2] was 14.6 µM (active).

As to `CC1(N)CCN(c2cnc(-c3cccc(Cl)c3Cl)c(N)n2)CC1`, in assay [1], the activity (max response) is -1.73%. Further, in assay [2], the Potency entry is “inactive”.

Regarding `N#Cc1ccc(N(Cc2ccc(Br)cc2)n2cnnc2)cc1`, in assay [1], the activity (max response) is -0.886%. Besides, the Potency result in assay [2] was “inactive”.

Take `COc1ccc([C@@H](O)[C@@H](C)Oc2ccc([C@H]3O[C@H](c4ccc(O[C@H](C)[C@H](O)c5ccc(OC)c(OC)c5)c(OC)c4)[C@H](C)[C@H]3C)cc2OC)cc1OC`: the values for the Potency in assay [1] and in assay [2] were 0.316 µM (active) and 1.78 µM (active), respectively.

As to `CC(=O)Oc1ccc(C(=C2CCCCC2)c2ccc(OC(C)=O)cc2)cc1`, in assay [1], the activity (max response) is -5.44%. In assay [2], the Potency result is “inactive”.

As to `CC[C@H](c1ccc(O)cc1)[C@@H](CC)c1ccc(O)cc1`, the Potency in assay [1] was 5.17 µM (active); in assay [2] it was 2.59 µM (active).

With `CN(CC1(C)CCCO1)S(=O)(=O)c1ccc(Cl)c(S(N)(=O)=O)c1` (stereo not drawn), the activity (max response) in assay [1] is 13.7%. Further, in assay [2], the Potency entry was “inactive”.

As for `COc1ccc(-c2oc3c(CC=C(C)C)c(OC4O[C@H](CO)[C@@H](O)[C@H](O)[C@H]4O)cc(O)c3c(=O)c2OC2O[C@@H](C)[C@H](O)[C@@H](O)[C@H]2O)cc1` (stereo partly drawn), the activity (max response) in assay [1] is 7.81%. Besides, in assay [2], the Potency result was “inactive”.

As for `Nc1cc(C(F)(F)F)c(-c2nc(N3CCOCC3)nc(N3CCOCC3)n2)cn1`, the Potency in assay [1] was 11.2 µM (active); in assay [2] it was 2 µM (active).

Consider `O=C(O)CCNc1cc(N2CCc3ccccc3CC2)nc(-c2cccnc2)n1`, for which the activity (max response) in assay [1] is -9.23%. The Potency result in assay [2] was “inactive”.

In the case of `COc1ccc(-c2cnc3c(-c4cccc5ncccc45)cnn3c2)cc1`, in assay [1], the activity (max response) is 5.61%. The Potency entry in assay [2] is “inactive”.

Turning to `Nc1nc(Nc2ccc3c(c2)CC[C@@H](N2CCCC2)CC3)nn1-c1cc2c(nn1)-c1ccccc1CCC2`, the Potency was 14.1 µM (active) in assay [1] and 10 µM (active) in assay [2].

Turning to `CN1CCC[C@@H]1Cc1c[nH]c2ccc(CCS(=O)(=O)c3ccccc3)cc12`, the activity (max response) in assay [1] is -0.887%. For the same compound, the Potency result in assay [2] was “inactive”.

Take `CCOc1ccc(-n2c([C@@H](C)N(Cc3cccnc3)C(=O)Cc3ccc(F)c(C(F)(F)F)c3)nc3ncccc3c2=O)cc1`: in assay [1], the activity (max response) was -7.78%. In addition, in assay [2], the Potency entry was “inactive”.

As to `CCN(CC)CC(=O)Nc1c(C)cccc1C`, in assay [1], the activity (max response) is 2.91%. Further, the Potency entry in assay [2] is “inactive”.

Regarding `Nc1nc(OCc2cc(Br)cs2)c2[nH]cnc2n1`, the activity (max response) in assay [1] was -10.5%. For the same compound, in assay [2], the Potency entry was “inactive”.

With `CCCCCCCCCCCCOCCO`, the activity (max response) in assay [1] was 0.306%. Further, the Potency entry in assay [2] is “inactive”.

For the compound `CC1=C2[N-][C@H]([C@H](CC(N)=O)[C@@]2(C)CCC(=O)NC[C@@H](C)OP(=O)([O-])O[C@H]2[C@@H](O)[C@@H](n3cnc4cc(C)c(C)cc43)O[C@@H]2CO)[C@]2(C)N=C(C(C)=C3N=C(C=C4N=C1[C@@H](CCC(N)=O)C4(C)C)[C@@H](CCC(N)=O)[C@]3(C)CC(N)=O)[C@@H](CCC(N)=O)[C@]2(C)CC(N)=O.O.[Co+2]`, the activity (max response) in assay [1] is -17.2%. The Potency result in assay [2] was “inactive”.

`N[C@@H](CCC(=O)O)C(=O)N[C@@H](Cc1c[nH]c2ccccc12)C(=O)O`: the activity (max response) in assay [1] was 9.67%. Further, the Potency entry in assay [2] was “inactive”.

In the case of `Cc1ccccc1C(=O)N1CC/C(=N\OS(=O)(=O)O)c2ccc(Cl)cc21`, the activity (max response) in assay [1] was 5.63%. Moreover, the Potency result in assay [2] was “inactive”.

Take `CCC(C)CNCC(=O)N1CCc2sccc2C1c1cccc(C)n1` (stereo not drawn): in assay [1], the activity (max response) is 11.1%. The Potency result in assay [2] was “inactive”.
